Screens deposited in PubChem BioAssay by several laboratories.
WT yeast gro inh: growth inhibition of WT yeast, mitochondrial fusion screen; 190,000 compounds, 2.1% hits; inhibition, % at 10 µM; AID 1362; mitochondrial fusion phenotypic screen, WT strain; in the data active = inhibition above about 58%; tested in S. cerevisiae
Arbovirus inh: antivirals against arbovirus infection. arbovirus infection cell-based antiviral screen. inhibition, % at 10 µM. 200,000 compounds, 0.37% hits. AID 1251; in the data active = inhibition above about 30%
CHOP inh: CHOP inhibition in unfolded protein response | 220,000 compounds, 3.8% hits | CHO-K1 CHOP-promoter luciferase, tunicamycin-induced, 15-18 h | inhibition, % at 10 µM;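 active = compounds that reduced the stress-induced luciferase reporter signal by more than about 70% of percent inhibition, limit read from the data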
Lmaj promast: reduces viability of Leishmania major promastigotes. 200,000 compounds, 9% hits. resazurin fluorescence viability. AID 1063. inhibition, % at 10 µM; in the data active = inhibition above about 50%;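 also: promastigotes grown with compound for 44 hours at 28 °C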
Numbers stand for hits; i = inactive; nt = no result shown. An excerpt weighted towards active compounds, which were near 12% of everything screened.

SMILES	WT yeast gro inh	Arbovirus inh	CHOP inh	Lmaj promast
CCn1cc(CNC(=O)CCc2nnc(CCC3CCCCC3)o2)cn1	i	i	i	i
CC(c1nccs1)N(C)C(=O)CCc1nnc(CCc2ccccc2)o1 (configuration not stated)	i	i	i	i
Nc1nc(SCC(=O)NCCC(c2ccccc2)c2ccccc2)n[nH]1	i	i	i	i
C=C(C)C1Cc2nc(N)nc(C)c2C1 (configuration not stated)	i	i	i	i
CC(/C=C/c1ccccc1)=N/NC(=O)c1cccc(Br)c1	i	i	i	72
O=C1C2CC=CCC2C(=O)N1c1ccc(N2CCN(c3ccccn3)CC2)c([N+](=O)[O-])c1 (configuration not stated)	i	i	i	i
CC1CCN(C(=S)c2cn(Cc3ccccc3F)c3ccccc23)CC1	74	i	i	i
O=C(Cn1cc(S(=O)(=O)Cc2ccccc2)c2ccccc21)Nc1ccccc1	i	i	i	i
COCCn1c(=NC(=O)c2ccc(S(=O)(=O)N3CCc4ccccc4C3)cc2)sc2cc(S(N)(=O)=O)ccc21	i	i	i	99
CNc1ccc(Br)cc(C(=O)/C=C/c2ccc3c(c2)OCO3)c1=O	i	i	i	72
CCOc1ccc(-c2ccc(/C=C3/C(=N)N4C=CSC4=NC3=O)o2)c([N+](=O)[O-])c1	i	i	86	i
CCN(CC)C(=O)COc1ccc(-c2nnc(N3CCCCC3)c3ccccc23)cc1	i	i	i	i
CCOc1ccc(Cn2c(=O)sc3ccccc32)cc1OC	nt	nt	i	nt
COc1ccc(-c2csc(N(CCCN(C)C)C(=O)c3cccs3)n2)cc1	i	i	i	91.8
O=[N+]([O-])c1cc(Cl)ccc1Oc1ccc(-c2nnco2)cc1	i	i	i	i
CC(=O)c1cccc(NC(=O)C2CCN(S(=O)(=O)c3ccccc3)CC2)c1	i	i	i	i
CCC(=O)N1CCN(c2ccccc2NC(=O)COc2cc(C)ccc2C(C)C)CC1	67.3	i	77.1	i
CCn1c(CC(=O)Nc2ccc(C)c(Cl)c2)nnc1SCc1ccc(Cl)c(Cl)c1	i	i	i	i
CC(C)C(=O)N=c1sc2cc(F)cc(F)c2n1C	i	i	85	i
O=C(c1cc2ncccn2n1)N1CCc2c([nH]c3ccccc23)C1c1ccccc1F (configuration not stated)	i	i	i	56
COc1ccc(NC(=O)CN(C)CC(=O)Nc2ccc(Cl)c(S(=O)(=O)N(C)C)c2)cc1	i	i	i	i
COc1ccc(NS(=O)(=O)c2ccc(N3CCCC3)c(NC(=S)Nc3cccc(C)c3C)c2)cc1	i	i	i	58
CC1=CC(c2ccc(Cl)cc2)n2nc(NC(=O)CCC(=O)O)nc2N1 (configuration not stated)	nt	nt	i	nt
CCOc1ccc(-c2cc(CCCC(=O)N3CCN(c4ccc(OC)cc4)CC3)no2)cc1	i	i	94	i
Cc1nonc1C1CCCN1Cc1cn[nH]c1-c1ccc2c(c1)OCO2 (configuration not stated)	i	i	i	i
SMILES	WT yeast gro inh	Arbovirus inh	CHOP inh	Lmaj promast
O=c1c2ccccc2[nH]c(=S)n1CCCN1CCN(C2CCCCC2)CC1	i	i	i	98
COc1ccccc1CN=Cc1[nH]c2ccc(Br)c(Cl)c2c1O	67	i	i	i
CCOc1ccc(/C=N/NC(=O)CN2CCCCCCC2)cc1	i	i	i	i
CCCCNCCCOc1ccc(C)cc1Br	i	i	i	90.3
O=C(Cc1ccccc1F)NCC(c1ccco1)N1CCCCC1 (configuration not stated)	i	i	i	i
COc1ccc(/C=N/NC(=O)c2cc(-c3ccc4c(c3)OCO4)n[nH]2)cc1OC	i	i	i	i
NC(=O)CC(NC(=O)Cc1cccc2ccccc12)c1ccc(N2CCN(c3ccccc3)CC2)c([N+](=O)[O-])c1 (configuration not stated)	nt	nt	87	nt
CCOc1ccc(CCNC(=O)COC(=O)c2ccccc2O)cc1OCC	i	i	i	82
CC1=NN(c2ccccc2)C(=O)/C1=C/C=C/c1ccc(N(C)C)cc1	i	i	i	67.7
CCOc1ccccc1NC(=O)/C(C#N)=C/c1c(C)nn(-c2ccc(F)cc2)c1Cl	i	i	i	73
O=C(/C=C/c1cccc(Cl)c1)N1CCC(Cc2ccccc2)CC1	65	i	i	50
CC/C(C)=N/Oc1nc(C)cc(C)n1	nt	nt	i	nt
CCCc1ccc(OCc2ccc(C(=O)OC)o2)c(OC)c1	i	i	78	i
O=C(O)c1cc(-c2ccccc2Cl)n[nH]1	i	i	i	i
Cc1nonc1C(=O)N/N=C/c1ccc([N+](=O)[O-])o1	i	i	i	93.6
COc1ccc(CNC(=O)c2c(N)n(CCCN3CCOCC3)c3nc4ccccc4nc23)cc1	i	i	i	87
COc1ccccc1N/C(N)=N/c1nc(CSc2nc3ccccc3s2)cc(=O)[nH]1	i	i	94	i
C/C(=N\NC(=O)COc1ccc(C(C)(C)C)cc1)c1ccc2c(c1)OCCO2	i	i	i	i
N#C/C(=C\C1CC2C=CC1C2)c1nc2ccccc2[nH]1 (configuration not stated)	i	i	i	56
CC(C)CC(=O)Nc1ccc(C(=O)CN2CCC(C)CC2)cc1	i	i	i	i
CNC(=S)N(Cc1cccs1)Cc1cc2ccc(OC)cc2[nH]c1=O	i	i	i	70.3
O=C(Nc1ccccc1N1CCCC1)c1cccnc1	i	i	i	i
COC(=O)Cn1c(=NC(=O)c2ccc(S(=O)(=O)N3CCc4ccccc4C3)cc2)sc2cc(OC)ccc21	i	i	i	87
CC(/C=N/n1c(-c2ccccn2)n[nH]c1=S)=C\c1ccccc1	nt	nt	i	nt
CC(NC(=O)c1c(Cl)cnn1C)C1CCCO1 (configuration not stated)	nt	nt	i	nt
SMILES	WT yeast gro inh	Arbovirus inh	CHOP inh	Lmaj promast
CC1CN(C2CCN(C(=O)c3cccc(Cl)c3)CC2)CC(C)O1 (configuration not stated)	i	i	i	91
O=C1c2cccc3cc([N+](=O)[O-])cc(c23)C(=O)N1c1ccccc1O	i	i	i	98
CCc1c(C)c(C#N)c2nc3ccccc3n2c1N(C)C	i	i	i	i
Cc1ccccc1OCc1nc(-c2ccc(Br)o2)no1	i	i	84	i
CC(=O)N(Cc1cc(=O)[nH]c2ccccc12)c1cccc(C)c1	65	i	i	i
Cc1ccc(C(C)C)c(OCc2ccc(C(=O)N/N=C/c3ccc(O)cc3O)cc2)c1	61	i	i	100
Cc1ccc(S(=O)(=O)N2CCN(C3CC(=O)N(Cc4ccccc4)C3=O)CC2)cc1C (configuration not stated)	i	i	i	92.7
COc1ccc(/C=N/NC(=O)CCc2c(C)n[nH]c2C)cc1O	i	i	i	i
CCC(C)(C)NC(=O)C(c1ccc(C)cc1)N(Cc1ccco1)C(=O)Cn1nnc2ccccc21 (configuration not stated)	i	i	i	i
O=C1c2ccccc2C(=O)c2cc(S(=O)(=O)Nc3ccccc3)ccc21	72	i	i	i
CCC(CO)NCc1ccc(-c2ccccc2)cc1 (configuration not stated)	i	i	i	88.6
COc1ccc(-c2cc3nc4ccccc4n3c(N)c2C#N)cc1	nt	nt	i	nt
